Screening results as filed in PubChem.
MEX-5 binding: MEX-5 zinc finger RNA-binding disruptors – biochemical, C. elegans, fluorescence polarization, MLPCN library, primary screen; Zinc finger protein mex-5 (Caenorhabditis elegans), Q9XUB2; MEX-5/FITC-TCR2 RNA binding; active compounds read low; activity score (negative = inhibition of binding), % at 10 µM; hit rate 0.38% among 300,000; AID 1832, 2009;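 active = inhibition past about -25% in most replicates, and total fluorescence under double the plate's negative control median, limit read from the data; inconclusive = replicates evenly split on the limit, or fluorescence at least double controls; inactive = too little inhibition in most replicates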;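 also: 0% = DMSO and -100% = 5 µM competing unlabeled TCR2 RNA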
BCLXL inh: inhibitors of human Bcl-xL, primary screen, biochemical, fluorescence polarization, HTS; Bcl-2-like protein 1 (Homo sapiens), Q07817; GST-Bcl-xL / FITC-Bim BH3 peptide fluorescence polarization; inhibition, % at 10.9 µM; hit rate 0.7% among 320,000;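 active = inhibition above the mean of all tested compounds plus 3 SD, cutoff set per campaign, cut at about 30% in these data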;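 also: 0% = DMSO wells and 100% = unlabeled Bim-BH3 peptide competitor; inhibitors lower millipolarization by displacing the labeled peptide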
Target sequence (Q07817 whole entry, looked up): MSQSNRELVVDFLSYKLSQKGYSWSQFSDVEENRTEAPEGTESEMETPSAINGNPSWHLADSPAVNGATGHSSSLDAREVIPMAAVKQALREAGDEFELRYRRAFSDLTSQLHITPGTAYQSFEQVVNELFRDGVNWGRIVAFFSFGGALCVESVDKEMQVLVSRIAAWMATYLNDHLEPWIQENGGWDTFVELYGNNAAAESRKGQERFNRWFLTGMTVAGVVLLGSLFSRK
IDE inh: human IDE inhibitors in live cells, primary screen, fluorescence polarization, HEK cells, FAbetaB substrate; FAbetaB cleavage; inhibition, % at 5.59 µM; hit rate 0.41% among 320,000; Insulin-degrading enzyme (Homo sapiens), P14735; AID 434962, 2010;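 active = percent inhibition above the average of all tested compounds plus 3 SD, set per screening campaign, cut at about 16% in these data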;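 also: IDE supplied by intact live HEK cells; FP after avidin binding of uncleaved biotin substrate so inhibition keeps polarization high; 0% = DMSO wells and 100% = 60 µM reference IDE inhibitor Ii1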
GLD-1 TGE inh: GLD-1/TGE RNA complex disruptors, primary screen, biochemical, fluorescence polarization; Female germline-specific tumor suppressor gld-1 (Caenorhabditis elegans), Q17339; purified GLD-1 + fluorescein TGE RNA; inhibition, % at 5.96 µM; hit rate 0.44% among 320,000; AID 2280, 2010;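 active = percent inhibition above a per-plate cutoff, the plate mean of test compounds plus 3 SD, cut at about 30% in these data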;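 also: 0% = DMSO wells with GLD-1 and probe and 100% = wells lacking GLD-1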
IDE act: human IDE activators in live cells, primary screen, fluorescence polarization, HEK cells, FAbeta-B substrate; AID 493087, 2011; Insulin-degrading enzyme (Homo sapiens), P14735; FAbeta-B cleavage; 0% vehicle, 100% cell-free pure enzyme wells; hit rate 0.073% among 340,000; activation, % at 5.96 µM;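 active = activation above the mean of all tested compounds plus 3 SD, set per screening campaign, cut at about 17% in these data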
MCL1-BIM inh: inhibitors of MCL1 binding to BIM-BH3, primary screen, biochemical, fluorescence polarization; GST-MCL1 / FITC-Bim-BH3 fluorescence polarization; inhibition, % at 10.9 µM; hit rate 0.68% among 320,000;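 active = inhibition above the mean inhibition of all tested compounds plus 3 SD, set per campaign, cut at about 40% in these data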;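 also: 0% = DMSO wells and 100% = unlabeled Bim-BH3 peptide control; higher means more loss of mP so more displacement of Bim peptide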
Target sequence (Q07820 whole entry, looked up): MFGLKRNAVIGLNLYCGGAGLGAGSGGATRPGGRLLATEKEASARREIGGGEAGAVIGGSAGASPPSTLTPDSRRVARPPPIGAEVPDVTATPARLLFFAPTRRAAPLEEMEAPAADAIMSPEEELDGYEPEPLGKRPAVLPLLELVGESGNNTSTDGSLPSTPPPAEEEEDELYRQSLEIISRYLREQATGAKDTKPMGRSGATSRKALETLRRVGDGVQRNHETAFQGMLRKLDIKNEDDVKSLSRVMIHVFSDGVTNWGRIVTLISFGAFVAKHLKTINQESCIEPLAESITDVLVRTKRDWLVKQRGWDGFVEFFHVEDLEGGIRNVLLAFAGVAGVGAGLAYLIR
IDE inh confirm: human IDE inhibitors in live cells, confirmation, fluorescence polarization, HEK cells, FAbetaB substrate; inhibition, % at 5.59 µM; shares compounds with IDE inh; hit rate 51% among 1,200; FAbetaB cleavage;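 active = mean inhibition across triplicate wells above the cutoff set by the earlier primary insulin-degrading enzyme screen, cut at about 16% in these data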;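 also: 0% = DMSO wells and 100% = 60 µM reference IDE inhibitor Ii1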
HEK cytotox: cytotoxicity in HEK cells, cytotoxicity control for IDE inhibitor project, cell-based, luminescence; shares compounds with IDE inh; HEK293 cytotoxicity, ATP luminescence; inhibition, % at 5.59 µM; hit rate 28% among 1,200; in the data active = inhibition above about 22%;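 also: 0% = vehicle wells and 100% = reference cytotoxic drug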
An asterisk follows results filed as active. An excerpt weighted towards active compounds, which were near 1.5% of everything screened.

`O=C(COC(=O)c1cc[n+]([O-])cc1)Nc1ccc([N+](=O)[O-])cc1C(F)(F)F` gave IDE act 7.
For COc1ccccc1-c1sc2ccccc2c1-c1ccc2c(c1)OCCO2 the results were BCLXL inh -2, IDE inh -2, GLD-1 TGE inh 1, IDE act 9 and MCL1-BIM inh -5.
For CC(=O)N1CCc2c(sc(NC(=O)CCS(=O)(=O)c3ccccc3)c2C(N)=O)C1 the results were MEX-5 binding -11, BCLXL inh 8, IDE inh 0, GLD-1 TGE inh 26, IDE act -4 and MCL1-BIM inh 17.
For CC(Oc1ccc2c3c(c(=O)oc2c1)CCCC3)C(=O)NCc1ccncc1 (stereo not given) the results were MEX-5 binding -2, BCLXL inh -1, IDE inh 24*, GLD-1 TGE inh 7, IDE act -34, MCL1-BIM inh -7, IDE inh confirm 17* and HEK cytotox 16.
For N#CC1=C(N)Oc2cc(O)ccc2C1c1ccncc1 (stereo not given) the results were MEX-5 binding 5, BCLXL inh 11, IDE inh 131*, GLD-1 TGE inh -18, IDE act -16, MCL1-BIM inh 8, IDE inh confirm 11 and HEK cytotox 11.
CCNc1ccccc(-c2ccc3ccccc3n2)c1=O was read as MEX-5 binding -1, BCLXL inh 22, IDE inh 3, GLD-1 TGE inh 13, IDE act -5 and MCL1-BIM inh 27.
`CC(=O)NNC(=O)CCn1c2c(c3ccccc31)CCCC2` gave MEX-5 binding -3, BCLXL inh 9, IDE inh -1, GLD-1 TGE inh 9, IDE act 6 and MCL1-BIM inh 9.
Screening Cc1ccc(S(=O)(=O)N2CCCN(C(=O)c3cc4ccccc4[nH]3)CC2)cc1 returned MEX-5 binding -2, BCLXL inh -3, IDE inh 16*, GLD-1 TGE inh 3, IDE act -16, MCL1-BIM inh -3, IDE inh confirm 5 and HEK cytotox 9.
`Cn1c(=O)n(C)c2cc(S(=O)(=O)Nc3cc(Cl)ccc3O)ccc21` gave MEX-5 binding 3, BCLXL inh 1, IDE inh 1, GLD-1 TGE inh -1, IDE act 10 and MCL1-BIM inh 0.
CC(=O)CSc1ccc(-c2nc3cc(C)c(C)cc3[nH]2)cn1 was read as MEX-5 binding -1, BCLXL inh 5, IDE inh 5, GLD-1 TGE inh 1, IDE act -9 and MCL1-BIM inh 0.
Cn1c(SCCOc2ccc(Cl)cc2)nnc1-c1ccncc1 was read as MEX-5 binding -2, BCLXL inh 4, IDE inh 44*, GLD-1 TGE inh 6, IDE act -48, MCL1-BIM inh 2, IDE inh confirm 15 and HEK cytotox 16.
CC1(C(=O)N2CCN(c3ccccc3)CC2)CC1(Cl)Cl (stereo not given) was read as MEX-5 binding -2, BCLXL inh 4, IDE inh 3, GLD-1 TGE inh 0, IDE act -1 and MCL1-BIM inh -4.
For CCc1ccc(OCC(=O)O/N=C(\N)c2cccnc2)cc1 the results were MEX-5 binding 2, BCLXL inh 1, IDE inh 17*, GLD-1 TGE inh 7, MCL1-BIM inh 4, IDE inh confirm 3 and HEK cytotox 11.
CN(C)c1ccc(/C=C2\SC(N3CCCCC3)=NC2=O)cc1 was read as MEX-5 binding 0, BCLXL inh -53, IDE inh 16*, GLD-1 TGE inh -153, IDE act -23, MCL1-BIM inh -94, IDE inh confirm 27* and HEK cytotox 13.
Screening COc1ccccc1NC(=O)N1CCN(c2ccc3nnc(-c4ccc(F)cc4)n3n2)CC1 returned MEX-5 binding 1, BCLXL inh 4, IDE inh 17*, GLD-1 TGE inh 0, IDE act -5, MCL1-BIM inh 0, IDE inh confirm 8 and HEK cytotox 9.
Cc1ccc2c(c1)[C@H]1[C@H](CO2)[C@H](c2ccccc2)[C@]2(C)C(=O)N(Cc3ccc(Cl)cc3)CC(=O)N12 was read as BCLXL inh -5, IDE inh 3, GLD-1 TGE inh -4, IDE act -2 and MCL1-BIM inh -9.
Screening CC(=O)c1ccc(OCCCC(=O)Nc2cc(S(=O)(=O)N3CCCCC3)ccc2C)cc1 returned IDE act -5.
`O=C(N/N=C/c1c(O)ccc2ccccc12)c1cccnc1` gave MEX-5 binding -9, BCLXL inh -12, IDE inh 63*, GLD-1 TGE inh -120, IDE act -36, MCL1-BIM inh -17, IDE inh confirm 64* and HEK cytotox 76*.
For COc1ccc(C(=O)C(C)Oc2cccc(NC(=O)c3cccc([N+](=O)[O-])c3)c2)cc1 (stereo not given) the results were MEX-5 binding 0, BCLXL inh 4, IDE inh 1, GLD-1 TGE inh -2, IDE act 3 and MCL1-BIM inh 3.
`CC1(C)Cc2c(c(-c3ccccc3Cl)[nH]c(=O)c2C#N)CO1` gave MEX-5 binding 0, BCLXL inh 3, IDE inh 1, GLD-1 TGE inh 4, IDE act 5 and MCL1-BIM inh 8.
Screening C=CCN1C=CC(=C/C=C(/C#N)C(=O)OCC)C=C1 returned MEX-5 binding inconclusive, BCLXL inh -145, IDE inh 44*, GLD-1 TGE inh -240, IDE act -43, MCL1-BIM inh -239, IDE inh confirm 63* and HEK cytotox 11.
